Reference: the supplement of paper PMC6555819

Legend:
Experiment in all cases: PBM binding z-score (relative to random genomic background probes); higher = stronger binding; sequences stand for … in GC…GCGATTGACAGCGTAGAATGAAGG
[1] = test system: PPARg:RXRa DBDmut IVT, anti-RXR (DBD mutation: RXRa K156A/R161A, NR concentration 270 nM, RXRa partner concentration 90 nM)
Outline: (§1)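 Scanned fluorescence from custom Agilent 4×180K protein-binding microarrays was regression-normalized. Binding z-scores use random background probes as reference. Ligand-free nuclear receptor dimers were incubated on the arrays for 1 h and detected with antibodies against each partner (one per run).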

[2] = test system: PPARg:RXRa IVT, anti-PPARg (NR concentration 270 nM, RXRa partner concentration 90 nM)
Outline: as §1

[3] = test system: PPARg DBDmut:RXRa IVT, anti-PPARg (DBD mutation: PPARg1 K132A/R137A, NR concentration 270 nM, RXRa partner concentration 90 nM)
Outline: as §1

[4] = test system: PPARg DBDmut IVT, anti-PPARg (DBD mutation: PPARg1 K132A/R137A, NR concentration 270 nM)
Outline: as §1

[5] = test system: PPARg homodimer (NR concentration 180 nM)
Outline: as §1

[6] = test system: PXR:RXRa (NR concentration 270 nM, RXRa partner concentration 90 nM)
Outline: as §1

[7] = test system: PXR homodimer (NR concentration 270 nM)
Outline: as §1

[8] = test system: RARa:RXR (NR concentration 270 nM, RXRa partner concentration 90 nM)
Outline: as §1

[9] = test system: RARa homodimer (NR concentration 270 nM)
Outline: as §1

[10] = test system: RARb:RXRa (NR concentration 270 nM, RXRa partner concentration 90 nM)
Outline: as §1

[11] = test system: RARb homodimer (NR concentration 270 nM)
Outline: as §1

[12] = test system: RARg:RXRa (NR concentration 270 nM, RXRa partner concentration 90 nM)
Outline: as §1

[13] = test system: RARg homodimer (NR concentration 270 nM)
Outline: as §1

[14] = test system: RXRa DBDmut IVT, anti-RXR (DBD mutation: RXRa K156A/R161A, NR concentration 90 nM)
Outline: as §1

[15] = test system: RXRa homodimer (NR concentration 180 nM)
Outline: as §1

[16] = test system: THRa:RXRa (NR concentration 90 nM, RXRa partner concentration 90 nM)
Outline: as §1

[17] = test system: THRa homodimer (NR concentration 90 nM)
Outline: as §1

[18] = test system: VDR homodimer (NR concentration 270 nM)
Outline: as §1

Sequence	PBM binding z-score [1]	PBM binding z-score [2]	PBM binding z-score [3]	PBM binding z-score [4]	PBM binding z-score [5]	PBM binding z-score [6]	PBM binding z-score [7]	PBM binding z-score [8]	PBM binding z-score [9]	PBM binding z-score [10]	PBM binding z-score [11]	PBM binding z-score [12]	PBM binding z-score [13]	PBM binding z-score [14]	PBM binding z-score [15]	PBM binding z-score [16]	PBM binding z-score [17]	PBM binding z-score [18]
ATCTCTAGGTAGAGTTCAGTGAAAGATCGATAGA	0.277	0.789	1.33	0.623	0.95	2.52	2.07	1.22	0.329	1.82	1.89	1.61	1.55	2.18	1.3	0.946	-0.259	3.41
CCGACTGGGGCATAAGGTTAGCATAAGCCAGCCC	3.03	2.86	-1.39	-1.75	-0.109	-0.447	-0.542	0.115	-0.345	1.12	1.26	0.672	0.69	-0.721	0.224	1.01	0.298	-0.543
ATATGTAGGTTAAGGGTCTTTCAGGTTGGTTCGC	7.78	7.16	1.06	1.67	2.46	1.45	1.1	1.64	1.86	1.55	1.78	1	0.853	0.724	1.96	1.54	1.44	1.64
ACTAGCAGGCCAAGTTTGGGTAACTCAAACAAAG	0.555	0.362	-0.71	-1.1	-0.788	-0.378	-0.687	-0.383	-0.573	0.143	-0.346	-0.166	0.104	-0.417	-0.603	0.525	-0.513	-0.292
ATATGTAGGCTATCGGGTCATTCAGTTTGCGCAT	5.77	5.5	1.43	1.46	1.08	2.87	6.85	2.54	0.357	1.72	2.23	2.01	1.52	1.1	2.08	2.91	1.79	3.16
TATACAGGGTCAAAGGCCAGAATACGAATGTCGA	1.98	4.81	2.92	2.34	2.02	3.86	0.553	5.78	0.841	4.28	3.2	5.71	5.1	2.7	6.99	3.41	0.697	2.6
TTACCAAGGTGAAGGTCGTTGGTCCCTCTGTAGA	2.04	3.34	-0.723	-0.44	0.993	1.03	-0.26	1.49	-0.694	2.17	1.98	1.01	0.783	0.488	1.27	2.29	1.1	0.98
CGAACTCGGTCAGAACAGGACAGTGAAGGATGAT	1.72	1.11	-0.0702	0.48	0.274	-0.108	-0.225	0.713	-0.378	1.55	1.03	1.4	1.81	0.172	0.348	1.78	-0.368	0.368
